# Measured values as given in PubChem BioAssay (NCATS).
# Inconclusive results are not listed. A call without a number means that no potency is given here. Activity calls are given as the source filed them. Calls follow the shape of the dose curve; as a rule, active = well fitted curve in the direction sought with a large enough effect; inconclusive = small, poorly fitted or top-dose-only effect, or another doubt; inactive = no such curve, though single readings can be large; an effect the other way counts as inactive or inconclusive.
# Columns and labels:
# [1] = qHTS of pediatric cancer cell lines to identify multiple opportunities for drug repurposing: Primary screen for TC32 cells (AID 1347089); settings: TC32 Ewing sarcoma viability, CellTiter-Glo luminescence, 48 h; series mostly up to 45.8 µM; also: nearly all actives have a fitted effect of over 60% in size
# Method in brief: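 TC32 cells, 500-1,000/well in growth medium, compound-treated 48 h at 37 °C; viability from CellTiter-Glo luminescence. Primary screen: MIPE 11-point (0.78 nM–46 µM final), NPC 8-point (0.59 nM–46 µM final); confirmatory at 11-point dilutions.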
# [2] = qHTS of pediatric cancer cell lines to identify multiple opportunities for drug repurposing: Primary screen for DAOY cells (AID 1347090); settings: DAOY medulloblastoma viability, CellTiter-Glo luminescence, 48 h; series mostly up to 46 µM; also: nearly all actives have a fitted effect of over 55% in size
# Method in brief: (§1)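 Eight- or eleven-point concentration series, 48 h treatment at 37 degrees C in growth media; readout CellTiter-Glo luminescence. Potency and efficacy were taken from the concentration-response curves.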
# [3] = qHTS of pediatric cancer cell lines to identify multiple opportunities for drug repurposing: Primary screen for SJ-GBM2 cells (AID 1347091); settings: SJ-GBM2 viability, CellTiter-Glo luminescence, 48 h; series mostly up to 46 µM
# Method in brief: as §1
# [4] = qHTS of pediatric cancer cell lines to identify multiple opportunities for drug repurposing: Primary screen for A673 cells (AID 1347092); settings: A673 Ewing sarcoma viability, CellTiter-Glo ATP luminescence, 48 h; series mostly up to 46 µM; also: nearly all actives have a fitted effect of over 45% in size
# Method in brief: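 A673 cells (500-1,000 cells/well) were treated 48 hours at 37 degrees C with compounds at 11-point (0.78 nM to 46 µM) or 8-point (0.59 nM to 46 µM) dilutions. Viability read by CellTiter-Glo luminescence; concentration-response curves fitted.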
# [5] = qHTS of pediatric cancer cell lines to identify multiple opportunities for drug repurposing: Primary screen for SK-N-MC cells (AID 1347093); settings: SK-N-MC viability, CellTiter-Glo luminescence, 48 h; series mostly up to 46 µM
# Method in brief: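 Metabolically active cells were quantified by ATP-dependent luminescence (CellTiter-Glo, 15 min at room temperature) following 48 h treatment. Cells had been plated at 500-1,000 per well and settled for 5 h beforehand.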
# [6] = qHTS of pediatric cancer cell lines to identify multiple opportunities for drug repurposing: Primary screen for BT-37 cells (AID 1347094); settings: BT-37 viability, CellTiter-Glo luminescence, 48 h; series mostly up to 57.3 µM
# Method in brief: (§2)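 Readout: CellTiter-Glo luminescence, 48 h treatment. Controls DMSO (neutral) and bortezomib 2.3 µM final (positive). Potency and efficacy taken from primary-screen concentration-response curves.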
# [7] = qHTS of pediatric cancer cell lines to identify multiple opportunities for drug repurposing: Primary screen for NB-EBc1 cells (AID 1347095); settings: NB-EBc1 neuroblastoma viability, CellTiter-Glo luminescence, 48 h; series mostly up to 46 µM
# Method in brief: as §2
# [8] = qHTS of pediatric cancer cell lines to identify multiple opportunities for drug repurposing: Primary screen for U-2 OS cells (AID 1347096); settings: U-2 OS viability, CellTiter-Glo luminescence, 48 h; series mostly up to 46 µM; also: nearly all actives have a fitted effect of over 50% in size
# Method in brief: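 Cells (500-1,000/well) in growth media were settled 5 h at 37 degrees C, then given compounds for 48 h. Viability was read as CellTiter-Glo luminescence. Primary runs used MIPE at 11 points (0.78 nM-46 µM) and NPC at 8 points (0.59 nM-46 µM); follow-ups used 11 points.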
# [9] = qHTS of pediatric cancer cell lines to identify multiple opportunities for drug repurposing: Primary screen for Saos-2 cells (AID 1347097); settings: Saos-2 viability, CellTiter-Glo ATP luminescence, 48 h; series mostly up to 46 µM; also: nearly all actives have a fitted effect of over 40% in size
# Method in brief: as §2
# [10] = qHTS of pediatric cancer cell lines to identify multiple opportunities for drug repurposing: Primary screen for SK-N-SH cells (AID 1347098); settings: SK-N-SH viability, CellTiter-Glo luminescence, 48 h; series mostly up to 57 µM; also: nearly all actives have a fitted effect of over 65% in size
# Method in brief: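 Cells (500-1,000/well) rested 5 h, then received compounds for 48 h; metabolically active cells were measured by CellTiter-Glo luminescence. Final concentrations spanned up to 46 µM (MIPE, 11-point) or 0.59 nM-46 µM (NPC, 8-point) in primary screens, 11-point in follow-ups.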
# Potency is read from the fitted curve at half-maximal effect.
SMILES,Potency [1],Potency [2],Potency [3],Potency [4],Potency [5],Potency [6],Potency [7],Potency [8],Potency [9],Potency [10]
O=C(O)CCCOc1ccc(Cl)cc1Cl,inactive,inactive,inactive,313 nM (active),inactive,inactive,inactive,inactive,inactive,
CCOP(=O)(NC(C)C)Oc1ccc(SC)c(C)c1 (configuration not stated),inactive,inactive,inactive,inactive,inactive,inactive,inactive,inactive,inactive,inactive
CC(Cc1ccc(O)cc1)NCC(O)c1cc(O)cc(O)c1 (configuration not stated),inactive,inactive,inactive,inactive,inactive,inactive,inactive,inactive,inactive,inactive
Cc1cc(O)ccc1Cl,inactive,inactive,inactive,inactive,inactive,inactive,inactive,inactive,inactive,inactive
CCCCC(CC)COC(=O)c1ccccc1C(=O)OCC(CC)CCCC (configuration not stated),inactive,inactive,inactive,inactive,inactive,inactive,inactive,inactive,,
COC(=O)c1cncn1C(C)c1ccccc1 (configuration not stated),inactive,inactive,inactive,inactive,inactive,inactive,inactive,inactive,,inactive
CN[C@@H](C)[C@H](O)c1ccccc1,inactive,inactive,inactive,inactive,inactive,inactive,inactive,inactive,inactive,inactive
Nc1c(Cl)c(Cl)c(Cl)c(Cl)c1Cl,inactive,inactive,inactive,inactive,inactive,inactive,inactive,inactive,inactive,inactive
N#C[C@H](O[C@@H]1O[C@H](CO[C@@H]2O[C@H](CO)[C@H](O)[C@H](O)[C@H]2O)[C@H](O)[C@H](O)[C@H]1O)c1ccccc1,inactive,23500 nM (active),26400 nM (active),29600 nM (active),10500 nM (active),24300 nM (active),inactive,,,
CC(C)(C)C(O)C(Oc1ccc(Cl)cc1)n1cncn1 (configuration not stated),inactive,inactive,inactive,inactive,1 nM (active),inactive,inactive,inactive,,
CC(=O)N(C)c1cccc(-c2ccnc3c(C(=O)c4cccs4)cnn23)c1,inactive,inactive,inactive,inactive,inactive,inactive,inactive,inactive,inactive,
O=[N+]([O-])/N=C1\NCCN1Cc1ccc(Cl)nc1,inactive,inactive,inactive,inactive,inactive,inactive,inactive,inactive,,inactive
CN(C)NC(=O)CCC(=O)O,inactive,inactive,inactive,inactive,inactive,inactive,inactive,inactive,,inactive
Oc1ccc2c3c1O[C@H]1c4[nH]c5c(c4C[C@@]4(O)[C@@H](C2)N(CC2CC2)CC[C@]314)C[C@@]1(O)[C@H]2Cc3ccc(O)c4c3[C@@]1(CCN2CC1CC1)[C@H]5O4,inactive,inactive,inactive,inactive,inactive,inactive,inactive,inactive,inactive,inactive
Cc1ccccc1-n1c(Cn2cnc3c(N)ncnc32)nc2cccc(C)c2c1=O,1310 nM (active),1480 nM (active),187 nM (active),590 nM (active),20.9 nM (active),3850 nM (active),743 nM (active),14800 nM (active),,8570 nM (active)
Cc1nc(-c2ccc(-c3ccc(C(=O)N4CCc5cc6c(cc54)C4(CCN(C)CC4)CO6)cc3)c(C)c2)no1,inactive,inactive,inactive,inactive,inactive,inactive,inactive,inactive,inactive,
Nc1ccc(Cl)cc1,inactive,inactive,inactive,inactive,inactive,inactive,inactive,inactive,,inactive
C[C@H]([C@H](O)CCC(C)(C)O)[C@H]1CC[C@@]2(O)C3=CC(=O)[C@@H]4C[C@@H](O)[C@@H](O)C[C@]4(C)[C@@H]3CC[C@]12C,inactive,inactive,inactive,inactive,inactive,inactive,inactive,inactive,inactive,inactive
CN(C)[C@@H]1C(=O)C(C(N)=O)=C(O)[C@@]2(O)C(=O)C3=C(O)c4c(O)cccc4[C@@](C)(O)[C@H]3[C@H](O)[C@@H]12,inactive,inactive,inactive,inactive,inactive,inactive,inactive,inactive,inactive,
O=S(=O)(O)C(F)(F)C(F)(F)C(F)(F)C(F)(F)F,inactive,inactive,inactive,inactive,inactive,inactive,inactive,inactive,,inactive

SMILES,Potency [1],Potency [2],Potency [3],Potency [4],Potency [5],Potency [6],Potency [7],Potency [8],Potency [9],Potency [10]
c1ccc2c(CN3CCNCC3)cccc2c1,inactive,inactive,inactive,inactive,29600 nM (active),inactive,inactive,inactive,inactive,inactive
CCCCOC(=O)c1ccccc1C(=O)OCc1ccccc1,inactive,inactive,inactive,inactive,inactive,inactive,inactive,inactive,,inactive
COc1nn(CSP(=S)(OC)OC)c(=O)s1,inactive,,,,,,,,,
CC(N[C@H]1C[C@H]1c1ccccc1)c1ccc2c(c1)OCCO2 (some centres not stated),inactive,inactive,inactive,inactive,inactive,inactive,inactive,inactive,inactive,
CC(C)N(CCNC(=O)CN1CCCC1=O)C(C)C,inactive,inactive,inactive,inactive,inactive,inactive,inactive,inactive,inactive,inactive
C[C@@H]1[C@H](O)[C@@H](C)C=CC=CCCC=CC=CC=CC=C[C@H](O[C@H]2O[C@@H](C)[C@H](O)[C@@H](N)[C@@H]2O)CC2O[C@](O)(C[C@@H](O)[C@H](O)CC[C@@H](O)C[C@@H](O)C[C@@H](O)CC(=O)O[C@H]1C)C[C@H](O)[C@H]2C(=O)O,inactive,inactive,inactive,inactive,inactive,inactive,inactive,inactive,inactive,inactive
O=C(O)COc1ccccc1,inactive,inactive,inactive,inactive,inactive,inactive,inactive,inactive,inactive,inactive
COC1=CC(C)=C[C@@H](C)[C@@H](O)[C@@H](C)CC(C)=CC=C[C@H](OC)[C@H]([C@@H](C)[C@@H](O)[C@H](C)[C@@]2(O)C[C@@H](O)[C@H](C)[C@@H](C(C)C)O2)OC1=O,330 nM (active),2.3 nM (active),1 nM (active),3.7 nM (active),2.1 nM (active),3.4 nM (active),1 nM (active),37200 nM (active),29600 nM (active),13.6 nM (active)
Cc1ccc(Cl)c(O)c1,inactive,inactive,inactive,inactive,inactive,inactive,inactive,inactive,inactive,inactive
COc1cccc2c1[C@]13CCN(CC4CC4)[C@H](C2)[C@]1(OC)CCC(=O)C3,inactive,inactive,inactive,inactive,inactive,inactive,inactive,inactive,inactive,inactive
O=C(O)c1cc(Oc2ccc(C(F)(F)F)cc2Cl)ccc1[N+](=O)[O-],inactive,inactive,inactive,inactive,inactive,inactive,inactive,inactive,inactive,inactive
CCOC(=O)c1cncn1[C@H](C)c1ccccc1,inactive,inactive,inactive,inactive,inactive,inactive,inactive,inactive,,inactive
CCC1(CCC(C)C)C(=O)NC(=O)NC1=O,inactive,inactive,inactive,inactive,inactive,inactive,inactive,inactive,inactive,inactive
O=C(O)C(Cl)Cl,inactive,inactive,inactive,inactive,inactive,inactive,inactive,inactive,,inactive
O=[N+]([O-])c1ccc([As](=O)(O)O)cc1,inactive,inactive,inactive,inactive,inactive,inactive,inactive,inactive,,inactive
CC(=O)[O][Hg][c]1ccccc1,1870 nM (active),1680 nM (active),,106 nM (active),531 nM (active),2190 nM (active),21100 nM (active),2660 nM (active),668 nM (active),970 nM (active)
c1cc2ccc3cccc4ccc(c1)c2c34,inactive,inactive,inactive,inactive,,inactive,inactive,inactive,,inactive
NC1=NC(=O)N2CC12 (configuration not stated),inactive,inactive,inactive,,,19300 nM (active),inactive,,13200 nM (active),inactive
O=[N+]([O-])c1c(Cl)c(Cl)cc(Cl)c1Cl,inactive,inactive,inactive,inactive,,inactive,inactive,inactive,inactive,inactive
